The entries come from a sample that favours hits as a whole.
Pf apPOL block = Pf-apPOL inhibitors, biochemical, fluorescence; inhibition, % at 10 µM; Plasmodium falciparum apicoplast DNA polymerase (apPOL); Recombinant Pf-apPOL, molecular beacon fluorescence, 1.5 h; AID 1794808, 2022; 210,000 compounds, 0.25% hits
mHTT CaM bind = mutant huntingtin-calmodulin interaction inhibitors – biochemical, AlphaScreen, primary screen; P42858; AlphaScreen His-mHTT/GST-CaM binding, luminescence; inhibition, % at 15 µM; 190,000 compounds, 3.6% hits; AID 1671202, 2021;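 note: 0% = both proteins with DMSO and 100% = one protein alone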
Target sequence (P42858 whole entry, looked up, stated change not applied): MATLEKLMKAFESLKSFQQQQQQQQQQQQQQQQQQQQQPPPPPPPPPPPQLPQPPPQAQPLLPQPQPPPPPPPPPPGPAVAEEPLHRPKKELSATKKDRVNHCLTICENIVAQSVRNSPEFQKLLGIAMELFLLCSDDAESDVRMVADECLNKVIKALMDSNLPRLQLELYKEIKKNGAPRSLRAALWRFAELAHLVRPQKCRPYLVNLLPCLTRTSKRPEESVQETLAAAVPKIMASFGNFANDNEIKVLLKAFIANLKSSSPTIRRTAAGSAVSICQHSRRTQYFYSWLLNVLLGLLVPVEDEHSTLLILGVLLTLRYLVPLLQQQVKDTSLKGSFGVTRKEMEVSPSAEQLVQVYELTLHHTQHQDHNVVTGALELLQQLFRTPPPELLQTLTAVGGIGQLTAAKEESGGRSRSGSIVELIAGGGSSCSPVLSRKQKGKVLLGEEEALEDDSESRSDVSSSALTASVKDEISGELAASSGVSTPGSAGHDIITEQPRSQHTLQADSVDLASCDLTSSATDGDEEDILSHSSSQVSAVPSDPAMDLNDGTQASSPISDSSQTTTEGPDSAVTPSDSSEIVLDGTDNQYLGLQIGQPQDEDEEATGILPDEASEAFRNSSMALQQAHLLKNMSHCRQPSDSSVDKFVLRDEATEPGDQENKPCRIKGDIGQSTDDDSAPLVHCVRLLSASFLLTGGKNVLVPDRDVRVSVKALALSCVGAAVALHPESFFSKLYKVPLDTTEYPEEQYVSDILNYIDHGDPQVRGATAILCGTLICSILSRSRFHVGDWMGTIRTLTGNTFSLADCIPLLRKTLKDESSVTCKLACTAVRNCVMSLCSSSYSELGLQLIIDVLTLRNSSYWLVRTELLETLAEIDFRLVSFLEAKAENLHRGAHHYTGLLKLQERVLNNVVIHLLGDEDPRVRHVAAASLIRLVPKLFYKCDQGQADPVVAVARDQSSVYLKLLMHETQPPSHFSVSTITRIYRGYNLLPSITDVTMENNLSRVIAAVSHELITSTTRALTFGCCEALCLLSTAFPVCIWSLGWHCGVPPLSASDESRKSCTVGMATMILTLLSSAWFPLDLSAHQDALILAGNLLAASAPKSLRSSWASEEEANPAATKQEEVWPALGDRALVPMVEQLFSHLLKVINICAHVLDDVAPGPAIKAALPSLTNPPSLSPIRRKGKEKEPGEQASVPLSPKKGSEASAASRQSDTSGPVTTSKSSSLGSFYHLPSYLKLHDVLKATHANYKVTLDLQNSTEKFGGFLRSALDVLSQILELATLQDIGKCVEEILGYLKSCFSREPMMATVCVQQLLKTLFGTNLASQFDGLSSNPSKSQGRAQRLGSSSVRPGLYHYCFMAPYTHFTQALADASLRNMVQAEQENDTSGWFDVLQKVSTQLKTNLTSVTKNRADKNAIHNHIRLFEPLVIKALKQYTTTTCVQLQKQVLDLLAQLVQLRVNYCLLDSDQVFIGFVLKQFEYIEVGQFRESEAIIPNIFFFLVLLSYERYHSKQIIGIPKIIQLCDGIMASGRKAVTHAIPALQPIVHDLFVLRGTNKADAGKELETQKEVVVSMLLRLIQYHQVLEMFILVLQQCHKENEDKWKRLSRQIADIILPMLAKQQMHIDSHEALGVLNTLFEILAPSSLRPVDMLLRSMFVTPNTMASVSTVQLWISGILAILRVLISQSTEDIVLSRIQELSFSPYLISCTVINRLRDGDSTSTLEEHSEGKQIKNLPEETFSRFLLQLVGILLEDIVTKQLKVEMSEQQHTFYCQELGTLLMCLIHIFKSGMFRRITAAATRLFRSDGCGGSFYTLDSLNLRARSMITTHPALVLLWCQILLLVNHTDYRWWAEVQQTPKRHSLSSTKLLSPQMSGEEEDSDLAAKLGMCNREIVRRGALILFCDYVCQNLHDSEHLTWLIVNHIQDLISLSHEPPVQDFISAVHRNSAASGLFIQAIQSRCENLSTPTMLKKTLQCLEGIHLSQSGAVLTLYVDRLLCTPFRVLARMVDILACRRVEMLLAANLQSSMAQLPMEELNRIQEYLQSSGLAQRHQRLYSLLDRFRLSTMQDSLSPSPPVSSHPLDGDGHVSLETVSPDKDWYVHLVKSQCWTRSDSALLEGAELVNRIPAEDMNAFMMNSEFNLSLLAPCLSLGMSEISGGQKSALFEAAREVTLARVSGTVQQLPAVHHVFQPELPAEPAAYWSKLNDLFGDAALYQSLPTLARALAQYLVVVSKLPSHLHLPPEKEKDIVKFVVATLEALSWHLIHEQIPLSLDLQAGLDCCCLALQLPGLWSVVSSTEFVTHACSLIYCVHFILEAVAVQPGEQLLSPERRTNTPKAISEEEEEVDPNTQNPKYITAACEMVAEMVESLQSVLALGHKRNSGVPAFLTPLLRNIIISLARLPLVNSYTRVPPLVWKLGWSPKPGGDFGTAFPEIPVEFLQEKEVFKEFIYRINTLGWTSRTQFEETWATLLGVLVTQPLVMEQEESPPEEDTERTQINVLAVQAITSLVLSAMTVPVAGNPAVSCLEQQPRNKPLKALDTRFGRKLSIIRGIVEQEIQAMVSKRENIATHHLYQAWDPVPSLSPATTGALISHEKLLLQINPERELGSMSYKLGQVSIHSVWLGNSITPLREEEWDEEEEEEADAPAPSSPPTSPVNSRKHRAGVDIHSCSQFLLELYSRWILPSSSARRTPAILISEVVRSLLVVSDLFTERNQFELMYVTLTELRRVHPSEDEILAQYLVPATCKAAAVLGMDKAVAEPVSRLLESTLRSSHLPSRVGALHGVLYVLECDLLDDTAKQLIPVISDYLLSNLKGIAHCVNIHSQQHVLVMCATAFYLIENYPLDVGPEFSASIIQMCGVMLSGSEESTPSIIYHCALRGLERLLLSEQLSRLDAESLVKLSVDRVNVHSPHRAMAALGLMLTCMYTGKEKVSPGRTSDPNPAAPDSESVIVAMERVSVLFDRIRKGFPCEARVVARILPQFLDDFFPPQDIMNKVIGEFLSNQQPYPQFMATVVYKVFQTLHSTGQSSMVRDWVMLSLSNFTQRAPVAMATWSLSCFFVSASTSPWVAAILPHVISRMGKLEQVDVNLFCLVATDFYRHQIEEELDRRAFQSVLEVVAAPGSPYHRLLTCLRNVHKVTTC
Numbers without * were called inactive; · = no result shown. Cut-off read from the data, not from the text of the source: active = inhibition above about 50%; inactive = the rest.

SMILES	Pf apPOL block	mHTT CaM bind
Cc1ccccc1NC1=CC(=NS(=O)(=O)c2ccc(F)cc2)c2ccccc2C1=O	3.3	96.0*
O=C(Nc1cc(Cl)cc(Cl)c1)c1ccc(F)c(S(=O)(=O)NC2CCCC2)c1	30.8	54.0*
Nc1ccc(Cl)cc1-n1nc(-c2ccccc2)c2ccccc2c1=O	1.9	13.0
COc1cccc(C(=O)N2CCc3c(c(C(=O)NCc4ccc(Cl)cc4)nn3C)C2)c1	-1.5	89.6*
CCCNC(=O)N1CCc2cn(CCOC)c3cccc(c23)C1	-1.6	-5.8
CCN1C(=O)c2oc3ccccc3c(=O)c2C1c1cc(OC)c(OC)c(OC)c1 (configuration not stated)	1.7	-3.0
Cc1ccc(N2NC(=O)/C(=C\c3cccc(Br)c3)C2=O)cc1C	-2.3	69.0*
CC(=O)Nc1cc(C(=O)NCC(C)C)c2ccc(C)nc2c1	18.1	20.9
O=C1/C(=C/c2ccc(-c3ccc([N+](=O)[O-])cc3)o2)C=C(c2ccccc2)N1c1cccnc1	-1.9	65.0*
COCCNC(=O)C1CCN(c2nc3ccc(-c4ccccc4F)nc3s2)CC1	-8.6	-6.4
CC(=O)N1N=C(c2ccc([N+](=O)[O-])cc2)OC12CCCC2	-7.2	1.0
CCN1CCN(CC(O)COc2cc(C)c(Cl)c(C)c2)CC1 (configuration not stated)	-2.8	4.9
CN(C)CN1C(=O)S/C(=C\c2ccc(N(C)C)cc2)C1=O	-0.4	29.0
CCc1nccn1Cc1nc(-c2cccc(OC)c2)no1	-3.9	0.8
COc1ccc(N)cc1-n1c(C)ccc1C	-4.0	76.3*
Cc1nnc2ccc(-c3cccc(NC(=O)c4cc(Br)ccc4Cl)c3)nn12	-4.5	56.9*
COc1ccc(OC)c(NC(=O)C2CCc3sc(C(=O)N4CCCC4)cc3C2)c1 (configuration not stated)	1.1	27.2
O=C(c1ccc2ncnc(N3CCCCC3)c2c1)N1CCCCCC1	-0.7	-4.2
CN(CC(=O)Nc1cccc(F)c1)S(=O)(=O)c1ccc2[nH]c3c(c2c1)CCCC3	-0.8	41.8
Cc1cccc(NC(=O)N2CCC(CCNC(=O)C3CCCCC3)CC2)c1	-4.3	-8.1
C[C@H]1COc2cccc(N3CCN(Cc4ccccc4F)CC3)c2S(=O)(=O)N1	-4.5	-14.5
O=c1c(=O)n(-c2ccc3c(c2)OCCO3)ccn1Cc1cccc(Cl)c1	4.5	-3.4
NC(=O)c1ccc(N2C(=O)CCC2=O)cc1Cl	-10.9	-2.5
COc1ccc(-n2nc(C(=O)N(C)c3ccc(Cl)cc3)c3ccccc3c2=O)c(OC)c1	-1.9	34.0
OC(C#CC1(O)CCCCC1)c1ccco1 (configuration not stated)	·	-2.2
SMILES	Pf apPOL block	mHTT CaM bind
COc1cc(NS(=O)(=O)c2ccc(Cl)cc2)c(OC)cc1Cl	2.4	30.5
CC(=O)c1ccc(C(=O)Nc2nc3ccc(Cl)cc3s2)cc1	-3.8	-3.4
COc1cccc(C(=O)Nc2c3c(nn2-c2ccc(C)cc2C)CSC3)c1OC	-2.7	50.0*
Cc1ccccc1C(=O)Nc1cc(F)c2nc(N3CCOCC3)ccc2c1	-1.0	-4.4
Cc1ccc(NC(=O)NCC2CCN(Cc3cccc(C)c3)CC2)cc1	-6.6	2.6
Cc1cc(C)cc(NC(=O)C2CC(=O)N(CCC(C)C)C2)c1 (configuration not stated)	-2.0	10.2
COc1ccc(-c2csc(/C(C#N)=C/c3ccco3)n2)cc1	4.0	-10.7
CC(C)CC(=O)N1CCCC1c1nc2cc(-c3ccc(N(C)C)cc3)ccc2o1 (configuration not stated)	-7.1	87.3*
CCC(=O)NC(c1ccccc1Cl)c1cc(Cl)c2cccnc2c1O (configuration not stated)	6.5	100.0*
O=C(Cc1c[nH]c2ccccc12)N(CC1CCCO1)C1(C(=O)NC2CCCC2)CCCCC1 (configuration not stated)	-6.8	67.0*
O=C(Nc1ccc2nsnc2c1)NC1CC1	-3.3	-0.5
NNc1nc2ccccc2s1	-4.3	85.9*
CC(=O)Nc1ccc(C(=O)NCc2ccc(F)c(Cl)c2)c(N2CCCCC2)c1	1.2	98.7*
Cc1ccc(C(=O)N2CC3CC(NS(=O)(=O)c4cccnc4)C2C3)cc1F (configuration not stated)	-2.5	-5.1
Cc1cccc(CN2CCCn3nc(C(=O)NCc4ccc(F)cc4)cc3C2=O)c1	-0.3	-0.8
COc1cccc(-c2nc(C3CCN(C(=O)c4cc(F)ccc4Cl)CC3)no2)c1	6.3	-2.6
Cc1ccc(Nc2c3c4c(cccc4n(C)c2=O)C(=O)c2ccccc2-3)cc1	-2.5	36.0
O=C(CSc1cn(Cc2ccccc2Cl)c2ccccc12)N1CCOCC1	-6.4	36.0
COCOCCn1cc(CN2CCS(=O)(=O)N(Cc3ccc(-c4ccc(Cl)cc4)cc3)C(CC(C)C)C2=O)nn1 (configuration not stated)	-23.1	53.5*
Fc1ccc2nc3c(nc2c1)c1cc(F)ccc1n3Cc1ccccn1	-2.6	-10.0
Cc1ccccc1C(=O)Nc1cccc(N=Cc2cc([N+](=O)[O-])cc([N+](=O)[O-])c2O)c1	-1.3	48.0
C[n+]1ccc(/C=C/c2ccccc2F)c2ccccc21	-4.2	6.0
O=C(NCc1cc(-c2ccco2)on1)c1ccc(F)c(F)c1	0.6	-3.5
Cc1cccc(-c2nnc(C)c(N3CCC(C)CC3)n2)c1	-0.7	42.1
O=C(c1ccc(Cl)cc1)N1N=C(c2ccc(Cl)cc2)CC1(O)C(F)(F)F (configuration not stated)	-4.8	-2.0
SMILES	Pf apPOL block	mHTT CaM bind
Cc1ccc(C2CC(c3ccc(F)cc3)n3nnnc3N2)cc1 (configuration not stated)	6.6	-0.1
COc1ccc(C2C(C(=O)Nc3ccc4c(c3)OCO4)CC(=O)N2c2ccc(OC)cc2)cc1 (configuration not stated)	-8.0	12.0
CCCc1ccc(Oc2c(-c3ccc(O)cc3O)n[nH]c2C)cc1	-3.1	80.0*
O=C1C(Br)=C(Br)C(=O)C(Br)=C1Br	6.9	81.0*
Cn1cnnc1Sc1ccc([N+](=O)[O-])c2ncccc12	5.2	1.5
Cc1cc(C)c(C)c(OCC(=O)N2CCN(c3ccc([N+](=O)[O-])cc3)CC2)c1	2.0	-0.5
Cc1cc(N)nc(SC(C)CN(C)C)n1 (configuration not stated)	·	-1.1
CC(C)C1C(=O)N(Cc2cn(CC3CCCCC3)nn2)CCS(=O)(=O)N1Cc1ccc(-c2ccccc2)cc1 (configuration not stated)	-4.2	29.5
CCOc1ccc(N=C2NC(=O)/C(=C\c3ccc(OC)c(OC)c3)S2)cc1	-2.9	8.0
COc1ccc(CNC(=O)CN(c2ccc(C)cc2C)S(=O)(=O)c2ccccc2)cc1	1.0	1.3
O=c1c2cn[nH]c2nc(SCc2ccc(C(F)(F)F)cc2)n1-c1ccccc1	-16.2	63.0*
CCCN1CCN(CCNC(=O)c2cc3cn(C4CC4)cc3s2)CC1	-2.7	11.4
Cc1cc(C)nc(NS(=O)(=O)c2ccc(NC(=O)CSc3ncn[nH]3)cc2)n1	61.8*	-2.0
Fc1ccc(C2Cn3nc(-c4nc(-c5ccccc5Cl)no4)cc3CO2)cc1 (configuration not stated)	-4.9	-3.9
CC(C)C[C@H]1COc2cccc(N3CCN(Cc4ccccc4F)CC3)c2S(=O)(=O)N1	-3.2	80.5*
O=S(=O)(O)c1nc2ccccc2n1Cc1ccccc1Cl	-10.2	-2.0
O=Cc1cc(Cc2ccccc2)cc([N+](=O)[O-])c1O	-1.4	100.3*
CCn1c(=O)c(NCCCN2CCCc3ccccc32)nc2ccncc21	-0.3	66.7*

Compound activity: PubChem BioAssay, University of Kansas High Throughput Screening Laboratory
